Data on 32 compounds can be found in PubChem BioAssay AID720706 (Broad Institute, 2013).

The structures appear in SMILES notation. About 5,500 (1.6%) of roughly 350,000 compounds were called active.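 How the source made its calls: active means significant combined selectivity score with lowered wild-type GFP, culture density cut under 30%, mutant RFP and density less affected; inactive means any of these conditions unmet.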 Only a selection was taken, and actives are over-represented in it overall.

A short description of the experiment: GFP drop in mixed WT/humanized-ribosome E. coli culture – GFP/RFP fluorescence, OD600, single point, bacterial rRNA inhibitor project, primary screen (AID 720706). The note with it: E. coli WT GFP vs humanized-ribosome RFP mutants, 24 h; GFP signal change (wild-type ribosome): stronger effect = lower value, DMSO median 0, no signal -100; OD600 change: measured here: OD600 growth, DMSO median 0, no signal -100; RFP signal change: measured here: RFP humanized mutant strains, DMSO median 0, no signal -100, concentration not given here.
Take `COc1ccc(C2=NN(C(=O)c3ccccc3C(=O)O)C(c3ccccc3O)C2)cc1` (stereo not drawn): the GFP signal change (wild-type ribosome) was -9.01% (inactive), the OD600 change worked out at -19.6% and the RFP signal change was determined as -2.39%.
The like results for `COc1ccc(NC(=O)N(C)C[C@@H]2OCCCC[C@@H](C)Oc3ccc(NS(=O)(=O)c4cn(C)cn4)cc3C(=O)N([C@@H](C)CO)C[C@H]2C)cc1` were, in that order, -1.24% (inactive), -4.49% and 0.792%.
Take `C[C@H](CO)N1C[C@H](C)[C@@H](CN(C)C(=O)c2ccncc2)Oc2cc(C3=CCCCC3)ccc2S1(=O)=O`: the GFP signal change (wild-type ribosome) was -1.29% (inactive), the OD600 change amounted to -9.47% and the RFP signal change is -3.74%.
The like results for `CO[C@@H](CN(C)S(=O)(=O)c1ccc(F)cc1)[C@H](C)CN(C(=O)Nc1ccccc1F)[C@@H](C)CO` were, in that order, -3.35% (inactive), 0.819% and -3.65%.
The like results for `O=C(/C=C/c1ccc(OCc2c(F)cccc2Cl)cc1)N1CCOCC1` were, in that order, -49% (inactive), -72.9% and -13.9%.
The like results for `COc1cccc(NC(=O)C2CCCN(c3ncnc4c3nc3n4CCCCC3)C2)c1` (stereo not drawn) were, in that order, -27.7% (inactive), -29.9% and -2.84%.
As to `O=C(C(=O)N1CCC(CNS(=O)(=O)Cc2ccccc2)CC1)c1cc2ccccc2o1`, the GFP signal change (wild-type ribosome) is -14% (active), the OD600 change was -14.9% and the RFP signal change is 2.73%.
With `O=C(c1cccc(S(=O)(=O)N2CCCCCC2)c1)N1CCN(Cc2ccccc2)CC1`, the GFP signal change (wild-type ribosome) was -2.42% (inactive), the OD600 change is -10.1% and the RFP signal change came out at 4.63%.
The like results for `C=C1CCC(N(O)c2cc(C)on2)C(=C)CCC2C1CC2(C)C` (stereo not drawn) were, in that order, -20.5% (active), -3.66% and 1.7%.
The like results for `OC[C@@H]1CN(Cc2ccc(-c3ccccc3)cc2)C[C@H](n2cnc3c(NC4CCCC4)ncnc32)O1` were, in that order, -21.9% (active), -14.8% and -2.32%.
The like results for `N#CCC(=O)N/N=C/c1cn(Cc2ccc3ccccc3c2)c2ccccc12` were, in that order, 1.46% (inactive), -2.06% and 0.715%.
For `CCn1c(SCC(=O)Nc2nccs2)nnc1-c1ccco1`, the GFP signal change (wild-type ribosome) is 10.8% (inactive), the OD600 change was 0.14% and the RFP signal change is 0.233%.
The like results for `COc1ccccc1S(=O)(=O)N[C@@H]1C=C[C@H](CC(=O)N2CCN(C)CC2)O[C@@H]1CO` were, in that order, 3.92% (inactive), 11.8% and -3.5%.
The like results for `CC(NC(=O)Nc1cccc([N+](=O)[O-])c1)c1ccc2c(c1)OCO2` (stereo not drawn) were, in that order, -34.5% (active), -26.4% and -5.09%.
For `O=C(NCCCc1ccccc1)C(=O)c1c[nH]c2ccccc12`, the GFP signal change (wild-type ribosome) is 0.21% (inactive), the OD600 change came to -1.22% and the RFP signal change was -2.69%.
The like results for `CC(C)NC(=O)Nc1ccc2c(c1)C(=O)N(C)[C@@H]1CC[C@H](CC(=O)NCC3CCCCC3)O[C@@H]1CO2` were, in that order, -0.35% (inactive), -6% and 0.584%.
For the compound `CC(O)c1ccc(OCCN(C)c2ccccn2)cc1` (stereo not drawn), the GFP signal change (wild-type ribosome) was 7.56% (inactive), the OD600 change was 9.08% and the RFP signal change turned out to be -0.281%.
The like results for `COc1ccc(S(=O)(=O)N[C@@H]2CC[C@@H](CC(=O)N3CCC(Cc4ccccc4)CC3)O[C@@H]2CO)cc1` were, in that order, 8.03% (inactive), -22.7% and 10.2%.
The like results for `C[C@H](O)C#Cc1cnc2c(c1)C(=O)N([C@@H](C)CO)C[C@@H](C)[C@@H](CN(C)C(=O)Cc1ccccn1)O2` were, in that order, 7.53% (inactive), 12.6% and -0.505%.
The like results for `CO[C@@H]1CN(C)C(=O)c2cc(NC(=O)C3CC3)ccc2OC[C@@H](C)N(C(=O)NC(C)C)C[C@@H]1C` were, in that order, 2.5% (inactive), 1.51% and -0.768%.
For the compound `Cc1c(-c2ccccc2)n[nH]c1C(=O)N=Nc1c(O)[nH]c2ccccc12`, the GFP signal change (wild-type ribosome) is -5.9% (inactive), the OD600 change is -4.62% and the RFP signal change was found to be 2.09%.
In the case of `Cc1ccc(CNC(=O)CC2Sc3ccccc3NC2=O)cc1` (stereo not drawn), the GFP signal change (wild-type ribosome) was 11.2% (inactive), the OD600 change was 14.1% and the RFP signal change worked out at 3.46%.
The like results for `COc1ccccc1C#Cc1ccc2c(c1)O[C@H](CN(C)Cc1cccnc1)[C@@H](C)CN([C@H](C)CO)S2(=O)=O` were, in that order, -5.86% (inactive), -7.99% and 4.04%.
`Cc1coc2cc3oc(=O)c(CCC(=O)O)c(C)c3cc12`: the GFP signal change (wild-type ribosome) was -8.99% (inactive), the OD600 change is -10.5% and the RFP signal change amounted to 3.81%.
The like results for `COc1ccc(CN2CCCCN3[C@H](C2)[C@H](c2ccc(-c4ccc(OC)cc4)cc2)[C@@H]3CO)cc1` were, in that order, 0.651% (inactive), 2.56% and 3.41%.
The like results for `CC(C)(C)c1ccc(CCC2OCC(CN3CCOCC3)O2)cc1` (stereo not drawn) were, in that order, -33.2% (active), -11.3% and -5.34%.
The like results for `Cc1ccc(C)c(NC(=O)c2ccc3nccnc3c2)c1` were, in that order, 4.03% (inactive), 7.77% and -0.371%.
As to `CN1C(=O)c2cc(NC(=O)c3ccccc3)ccc2OC[C@H]2O[C@@H](CC(=O)O)CC[C@@H]21`, the GFP signal change (wild-type ribosome) is 2.79% (inactive), the OD600 change was determined as 3.92% and the RFP signal change is -0.251%.
The like results for `COC(=O)C[C@@H]1C[C@H]2c3cc(NC(=O)NC4CCCC4)ccc3O[C@H]2[C@H](CO)O1` were, in that order, -0.054% (inactive), -2.88% and 1.29%.
The like results for `O=C(Cc1cccc2ccccc12)NNC(=O)Nc1ccc(Cl)cc1` were, in that order, -29.7% (active), -2% and -3.61%.
The like results for `COc1ccc(OC)c(CN2CCN(C(=O)CNC(=O)c3cc(C)cc(C)c3)CC2)c1` were, in that order, 4.96% (inactive), -6.51% and 0.577%.
On to `COc1ccc(CN(C)C[C@@H]2OCCCC[C@H](C)Oc3ccc(NS(=O)(=O)c4cccs4)cc3C(=O)N([C@H](C)CO)C[C@@H]2C)cc1`, for which the GFP signal change (wild-type ribosome) is 1.91% (inactive), the OD600 change is -7.75% and the RFP signal change is 1.8%.
